“And” between values parts separate entries of the source, which are not always exact repeats. Equal values may be shown once.
Columns and labels:
Conditions in all cases: Compound concentration 20.0 uM
[1] = target: Tyrosine-protein kinase ABL1 (Homo sapiens) (UniProt P00519)
[2] = target: Bromodomain-containing protein 4 (Homo sapiens) (UniProt O60885)
[3] = target: Cyclin-dependent kinase 2 (Homo sapiens) (UniProt P24941)
[4] = target: Casein kinase I isoform delta (Homo sapiens) (UniProt P48730)
[5] = target: Glycogen synthase kinase-3 beta (Homo sapiens) (UniProt P49841)
[6] = target: Mitogen-activated protein kinase 1 (Homo sapiens) (UniProt P28482)
[7] = target: T1, Aurora kinase A (Homo sapiens) (UniProt O14965)
T1 sequence (whole entry): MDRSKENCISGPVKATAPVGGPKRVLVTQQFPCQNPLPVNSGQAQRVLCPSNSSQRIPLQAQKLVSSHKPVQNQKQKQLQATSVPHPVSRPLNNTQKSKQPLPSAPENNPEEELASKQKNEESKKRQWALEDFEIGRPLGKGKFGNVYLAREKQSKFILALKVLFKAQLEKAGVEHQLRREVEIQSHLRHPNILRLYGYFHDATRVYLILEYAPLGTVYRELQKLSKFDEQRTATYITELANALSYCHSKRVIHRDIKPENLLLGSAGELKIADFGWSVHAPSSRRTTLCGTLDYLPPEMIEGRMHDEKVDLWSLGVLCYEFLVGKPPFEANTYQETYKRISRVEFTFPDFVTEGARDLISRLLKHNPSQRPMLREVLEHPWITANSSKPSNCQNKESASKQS

[8] = target: T2, Transcription intermediary factor 1-alpha (Homo sapiens) (UniProt O15164)
T2 sequence (whole entry): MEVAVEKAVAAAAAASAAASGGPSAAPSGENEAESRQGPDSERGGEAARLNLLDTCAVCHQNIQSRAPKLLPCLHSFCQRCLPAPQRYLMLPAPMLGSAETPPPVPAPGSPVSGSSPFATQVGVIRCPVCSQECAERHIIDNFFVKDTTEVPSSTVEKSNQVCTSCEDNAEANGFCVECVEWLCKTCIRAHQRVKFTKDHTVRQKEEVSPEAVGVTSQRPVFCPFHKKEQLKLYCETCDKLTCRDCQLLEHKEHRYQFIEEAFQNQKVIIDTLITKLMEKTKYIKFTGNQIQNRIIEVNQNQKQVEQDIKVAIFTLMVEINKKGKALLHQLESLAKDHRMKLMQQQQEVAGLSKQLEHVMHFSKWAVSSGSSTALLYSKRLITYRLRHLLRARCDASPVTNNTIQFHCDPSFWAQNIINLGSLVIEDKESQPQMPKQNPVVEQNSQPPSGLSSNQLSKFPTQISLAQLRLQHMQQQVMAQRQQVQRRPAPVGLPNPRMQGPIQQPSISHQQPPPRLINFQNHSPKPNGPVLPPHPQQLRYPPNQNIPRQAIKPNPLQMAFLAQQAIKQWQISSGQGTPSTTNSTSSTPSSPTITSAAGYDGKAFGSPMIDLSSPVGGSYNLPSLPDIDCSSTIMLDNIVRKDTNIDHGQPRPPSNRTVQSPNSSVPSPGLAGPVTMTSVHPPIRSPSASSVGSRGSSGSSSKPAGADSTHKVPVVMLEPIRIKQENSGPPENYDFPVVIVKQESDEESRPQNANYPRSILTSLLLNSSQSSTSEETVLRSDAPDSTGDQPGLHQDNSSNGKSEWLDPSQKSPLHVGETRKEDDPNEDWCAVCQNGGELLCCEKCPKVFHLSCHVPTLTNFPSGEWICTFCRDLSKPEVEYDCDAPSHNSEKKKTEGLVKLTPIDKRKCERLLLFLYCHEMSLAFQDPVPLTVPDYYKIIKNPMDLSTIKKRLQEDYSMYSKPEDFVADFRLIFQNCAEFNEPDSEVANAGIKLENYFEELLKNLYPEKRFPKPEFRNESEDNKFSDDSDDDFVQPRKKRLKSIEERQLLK

Tyrosine-protein kinase ABL1 (Homo sapiens), sequence (P00519 whole entry): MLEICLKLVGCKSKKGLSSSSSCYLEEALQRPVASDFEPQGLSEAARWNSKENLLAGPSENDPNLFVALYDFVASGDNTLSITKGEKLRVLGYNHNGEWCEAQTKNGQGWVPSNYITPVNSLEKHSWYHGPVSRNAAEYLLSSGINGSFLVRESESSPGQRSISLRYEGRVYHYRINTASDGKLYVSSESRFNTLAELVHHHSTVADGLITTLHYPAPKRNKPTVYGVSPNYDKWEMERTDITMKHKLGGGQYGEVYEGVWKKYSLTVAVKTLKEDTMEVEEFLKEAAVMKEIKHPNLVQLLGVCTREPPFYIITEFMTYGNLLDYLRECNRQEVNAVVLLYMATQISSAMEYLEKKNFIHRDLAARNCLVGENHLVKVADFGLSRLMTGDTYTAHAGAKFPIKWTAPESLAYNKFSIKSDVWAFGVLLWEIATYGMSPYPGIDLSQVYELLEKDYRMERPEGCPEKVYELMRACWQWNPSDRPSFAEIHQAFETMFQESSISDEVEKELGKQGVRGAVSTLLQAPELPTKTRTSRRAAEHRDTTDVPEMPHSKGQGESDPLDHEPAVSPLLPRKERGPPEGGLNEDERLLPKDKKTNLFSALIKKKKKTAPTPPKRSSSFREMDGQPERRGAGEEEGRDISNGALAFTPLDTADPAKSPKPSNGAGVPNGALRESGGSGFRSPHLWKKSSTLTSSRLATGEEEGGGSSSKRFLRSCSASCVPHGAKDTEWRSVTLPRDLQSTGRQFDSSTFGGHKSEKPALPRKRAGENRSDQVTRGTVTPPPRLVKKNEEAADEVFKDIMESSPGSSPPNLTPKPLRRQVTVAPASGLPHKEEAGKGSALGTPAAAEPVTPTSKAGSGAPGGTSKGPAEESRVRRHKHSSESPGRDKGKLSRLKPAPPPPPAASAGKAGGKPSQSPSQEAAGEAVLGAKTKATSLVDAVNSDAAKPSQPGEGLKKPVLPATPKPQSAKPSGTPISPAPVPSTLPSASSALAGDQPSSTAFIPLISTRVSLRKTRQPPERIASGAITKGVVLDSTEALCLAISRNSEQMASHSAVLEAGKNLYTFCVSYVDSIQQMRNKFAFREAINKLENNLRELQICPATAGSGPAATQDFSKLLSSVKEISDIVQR
Casein kinase I isoform delta (Homo sapiens), sequence (P48730 whole entry, looked up, canonical isoform): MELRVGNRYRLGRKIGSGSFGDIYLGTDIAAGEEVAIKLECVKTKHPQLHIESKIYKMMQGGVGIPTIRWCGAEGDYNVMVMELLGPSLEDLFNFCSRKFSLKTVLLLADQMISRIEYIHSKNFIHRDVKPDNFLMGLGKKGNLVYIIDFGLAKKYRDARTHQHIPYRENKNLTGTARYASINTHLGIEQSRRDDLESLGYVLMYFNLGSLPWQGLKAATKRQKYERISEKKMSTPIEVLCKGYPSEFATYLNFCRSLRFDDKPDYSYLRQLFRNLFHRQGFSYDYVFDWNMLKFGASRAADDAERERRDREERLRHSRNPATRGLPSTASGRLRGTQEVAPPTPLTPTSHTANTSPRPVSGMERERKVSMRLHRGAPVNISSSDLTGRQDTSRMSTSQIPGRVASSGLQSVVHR
Mitogen-activated protein kinase 1 (Homo sapiens), sequence (P28482 whole entry): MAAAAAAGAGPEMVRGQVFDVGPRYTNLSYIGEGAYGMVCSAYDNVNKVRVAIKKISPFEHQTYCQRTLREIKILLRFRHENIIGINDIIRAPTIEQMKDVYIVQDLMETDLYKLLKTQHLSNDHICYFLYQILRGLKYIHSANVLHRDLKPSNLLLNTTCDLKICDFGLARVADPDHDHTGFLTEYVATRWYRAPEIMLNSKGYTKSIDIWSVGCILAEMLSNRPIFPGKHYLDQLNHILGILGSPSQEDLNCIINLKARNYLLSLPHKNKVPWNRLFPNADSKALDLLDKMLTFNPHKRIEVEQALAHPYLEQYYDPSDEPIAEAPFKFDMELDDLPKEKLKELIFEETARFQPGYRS
Glycogen synthase kinase-3 beta (Homo sapiens), sequence (P49841 whole entry, looked up): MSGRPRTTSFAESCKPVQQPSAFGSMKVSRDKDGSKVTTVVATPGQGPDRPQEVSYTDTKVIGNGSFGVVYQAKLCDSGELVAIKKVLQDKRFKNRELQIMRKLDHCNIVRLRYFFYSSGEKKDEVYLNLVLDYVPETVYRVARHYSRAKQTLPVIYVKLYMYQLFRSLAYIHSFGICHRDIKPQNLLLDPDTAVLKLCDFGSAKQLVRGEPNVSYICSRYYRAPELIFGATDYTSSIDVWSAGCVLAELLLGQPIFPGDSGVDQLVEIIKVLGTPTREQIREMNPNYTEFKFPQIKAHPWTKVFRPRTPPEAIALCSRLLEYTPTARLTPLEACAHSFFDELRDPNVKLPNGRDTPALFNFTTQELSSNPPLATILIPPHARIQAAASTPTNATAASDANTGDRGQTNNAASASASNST

Row | Compound | ΔTm [1] | ΔTm [2] | ΔTm [3] | ΔTm [4] | ΔTm [5] | ΔTm [6] | ΔTm [7] | ΔTm [8]
1 | O=C(O)CCNc1cc(N2CCc3ccccc3CC2)nc(-c2ccccn2)n1 | 0.06 °C | 0.28 °C | -0.09 °C | -0.34 °C | 0 °C | -0.2 °C | -1.3 °C | 0.15 °C
2 | O=c1[nH][nH]c(=O)c2cc(OCc3ccccc3F)ccc12 | 3.37 °C | -1.6 °C | 0.72 °C | -6.69 °C | 1.24 °C | -14.6 °C | -0.33 °C | 0 °C
3 | CSc1cccc(Nc2ncc3cc(-c4c(Cl)cccc4Cl)c(=O)n(C)c3n2)c1 |  | -0.42 °C | 0.94 °C | 0.35 °C |  | -1 °C | -0.33 °C | 
4 | CN(Cc1cc(Br)cc(Br)c1N)C1CCCCC1 | -0.03 °C | -2.64 °C | -0.09 °C | -0.11 °C | -0.69 °C |  | -0.8 °C | 0.31 °C
5 | COc1cc(Oc2ccnc3cc(OC)c(OC)cc23)ccc1NC(=O)NC(C)c1nccs1 (centres undefined) | 9.54 °C | -3.36 °C |  | 0.28 °C | -1.46 °C | -9.78 °C | -0.11 °C | -0.38 °C
6 | C[C@H]1CO[C@@H]2Cn3cc(C(=O)NCc4ccc(F)cc4F)c(=O)c(O)c3C(=O)N12 | 0.13 °C | -2.15 °C | 0.09 °C | -0.04 °C | -0.88 °C | 0.4 °C | -0.95 °C | 0.47 °C
7 | COc1ccccc1S(=O)(=O)Nc1ccc2c(c1)CN(C)C(=O)N2 | 0.3 °C |  | 0.12 °C | -0.3 °C | -0.34 °C | 0.22 °C | -2.31 °C | -0.41 °C
8 | CC(C)(O)c1ccc(N2Cc3c(ccnc3-c3ccc(F)cc3OCC(F)(F)F)C2=O)cc1 | 1.61 °C | -2.56 °C | -1.07 °C | 0.07 °C | 0.38 °C | -10.3 °C | 1.43 °C | -1.06 °C
9 | Cc1ncsc1-c1ccc(CNC(=O)[C@@H]2C[C@@H](O)CN2C(=O)[C@@H](NC(=O)COCCOCCOc2ccc(-c3ccc4ncnc(Nc5ccc(OCc6cccc(F)c6)c(Cl)c5)c4c3)cc2)C(C)(C)C)cc1 | 2.92 °C | 5.48 °C | 5.97 °C | -3.34 °C | 9.57 °C | -2.89 °C | 7.09 °C | 10.8 °C
10 | COc1nc(Nc2cc(S(C)(=O)=O)ccc2N[C@@H](c2cccc3c2OC(F)(F)O3)c2ncccc2Cl)nc(N2CCNCC2)n1 | -0.96 °C | -4.95 °C | -3.51 °C | -0.34 °C | 0 °C | 0 °C | -5.82 °C | 0.37 °C
11 | Cc1nn2c(nc(O)c3cccnc32)c1C#N | 0.68 °C | -3.07 °C | 0.02 °C | -0.11 °C | -0.51 °C | 0.18 °C | -2.1 °C | 1.17 °C
12 | CNCc1ccc(-c2[nH]c3cc(F)cc4c3c2CCNC4=O)cc1 | 0.58 °C | -1.77 °C | 0.36 °C | 0.56 °C | 5.05 °C | 0.13 °C |  | -0.05 °C
13 | FC(F)(F)Oc1ccc(Oc2ccnc(N3CCC(NC(=S)Nc4cccnc4)CC3)c2Cl)c(Cl)c1 | 0 °C and -0.06 °C | -3.17 °C and -5.35 °C | -0.35 °C and 0.35 °C | -2.73 °C and 0.27 °C |  |  | 0.16 °C and -1.29 °C | 1.66 °C and 0 °C
14 | COc1cc2/c(=N/c3ccc(Br)cc3F)nc[nH]c2cc1OCC1CCN(C)CC1 |  | -0.83 °C | 0.52 °C | 1.25 °C | -0.61 °C | 0.07 °C |  | -1.14 °C
15 | C[C@@H](Nc1nc2c(cnn2C2CCCC2)c(=O)[nH]1)C(=O)N1CC[C@H](F)C1 | 0.58 °C | -2.88 °C | 0.63 °C | -0.33 °C | 1.37 °C | 0.07 °C | -2 °C | 0.97 °C
16 | CCCCOc1c(OC)cc(C(=O)NCC2(N(C)C)CCOCC2)cc1OC | 0.07 °C | 0.11 °C | 0.02 °C | -0.36 °C | -1.71 °C | 0.03 °C | -2.39 °C | -0.41 °C
17 | COc1cc(Nc2ncc(F)c(Nc3ccc4c(n3)NC(=O)C(C)(C)O4)n2)cc(OC)c1OC | 4.14 °C | -1.7 °C | 0.13 °C | -0.37 °C | 2.52 °C | -3.17 °C |  | -0.42 °C
